Measured values reported in PubChem BioAssay (NCATS).
Records with an inconclusive call do not appear. Entries that show only a call come without a potency. A number with no mark means an inactive call. Calls of active or inactive are those of the source. Calls come from the whole dose curve; as a rule, active = well fitted inhibition curve with a large enough effect; inconclusive = small, poorly fitted or top-dose-only effect; inactive = no such curve, though single readings can be large or run the other way.

Experiments:
[1] = test system: Zika virus NS2B-NS3 protease (unlinked complex); test: Primary screen GU Rhodamine qHTS for Zika virus inhibitors: Unlinked NS2B-NS3 protease assay (AID 1347159); note: nearly all actives have a fitted effect of over 60% in size
How it was run: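 Enzyme 25 nM in Tris-HCl pH 8.0 + 0.01% Tween 20; compounds up to 114 microM, 15 min RT dark; + Rhod110 substrate 1.5 microM; read t0 and 15 min; delta fluorescence → % inhibition → 4-parameter Hill fit.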

[2] = test system: Zika virus NS2B-NS3 protease (linked construct); test: Primary screen NINDS Rhodamine qHTS for Zika virus inhibitors (AID 1347160); note: nearly all actives have a fitted effect of over 55% in size
How it was run: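 Enzyme (25 nM, linked NS2B-NS3) was preincubated 15 min with compound in 10 mM Tris-HCl pH 8.0, 0.01% Tween 20. Rhodamine110 substrate (1.5 microM) was then added and fluorescence read at start and after 15 min.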

SMILES | Potency [1] | Potency [2] | activity change, negative = inhibition [1] | activity change, negative = inhibition [2]
Cc1ccccc1CN1CCn2c1nc1c(c2=O)CN(Cc2ccccc2)CC1 | inactive | inactive | – | –
CCCCC1CCN(CCCN2C(=O)CCc3ccccc32)CC1 | inactive | inactive | – | –
CC(C)NCCCn1c(Sc2cc3c(cc2I)OCO3)nc2c(N)ncnc21 | inactive | inactive | – | –
O=C(Nc1cccnc1)c1cc(-c2ccnc(F)c2)ccc1OCc1ccccc1 | inactive | inactive | – | –
Cc1ccc(N2CCN(S(=O)(=O)N3CCCCC3)CC2)c(C)c1 | inactive | inactive | – | –
Cc1nc(C#Cc2ccnc(Cl)c2)c(C)n1-c1ccc(F)cc1 | inactive | inactive | – | –
c1cc(NC2CCNCC2)nc(-c2cnc3ccccn23)c1 | inactive | inactive | – | –
C=CC(C)(O)CC/C=C(\C)C(=O)OC1C(O)C(CO)OC(OC(=O)C23CCC(C)(C)CC2C2=CCC4C5(C)CCC(OC6OC(COC7OCC(OC(C)=O)C(O)C7OC7OC(COC(C)=O)C(O)C(O)C7OC(C)=O)C(O)C(O)C6OC6OCC(O)C(O)C6O)C(C)(C)C5CCC4(C)C2(C)C(O)C3O)C1OC1OCC(OC2OCC(O)C(OC3OCC(O)C(O)C3O)C2O)C(O)C1O (stereo not drawn) | – | – | 23.6% [at 19.1 µM] | -13.7% [at 10.7 µM]
COc1ccc(NC(=O)C2C[C@H](C)CC[C@H]2C(C)C)cc1 (stereo partly drawn) | inactive | inactive | – | –
C/C(=C\CO[C@@H]1O[C@H](CO[C@H]2OC[C@](O)(CO)[C@H]2O)[C@@H](O)[C@H](O)[C@H]1O)C(C)(C)O | inactive | inactive | – | –
CN1CCC(c2cn(C)c3ccc(OS(=O)(=O)c4c(F)cccc4F)cc23)CC1 | inactive | inactive | – | –
C=C1C(=O)O[C@@H]2[C@H]1CC(=O)[C@H](C)[C@@](O)(C(=O)/C=C/C)[C@H]2OC(=O)C(C)CC (stereo partly drawn) | inactive | inactive | – | –
COc1ccccc1C(=O)Nc1cc2c(cc1N1CCCC1)n(C)c(=O)n2C | inactive | inactive | – | –
CNS(=O)(=O)c1ccccc1Nc1nc(Nc2ccc(N3CCN(C)CC3)cc2OC)ncc1Br | inactive | inactive | – | –
C[C@H](Nc1ncnc2nc[nH]c12)c1cc2cccc(Cl)c2c(=O)n1-c1ccccc1 | inactive | inactive | – | –
CCC(C)CC(=O)OC1C(=O)C(CO)=CC(O)C1C(C)C (stereo not drawn) | inactive | inactive | – | –
Cc1cn(CCN2CCN(c3ccccc3-c3cc(C#N)cc(C(=O)NCCCN4CCCC4)c3)CC2)c2ccccc12 | inactive | inactive | – | –
COC1=CC(=O)O/C1=C(/OC)[C@@H]1O[C@H]1c1ccccc1 | inactive | inactive | – | –
C=C1C(=O)OC2/C=C(\COC(C)=O)CC/C=C(\C=O)CC(OC(=O)C(C)CC)C12 (stereo not drawn) | inactive | inactive | – | –
C=C1C(=O)OC2/C=C(\C)CC/C=C(\C)CC(OC(C)=O)C12 (stereo not drawn) | inactive | inactive | – | –
CC(C)(F)CC(NC(c1ccc(-c2ccc(S(C)(=O)=O)cc2)cc1)C(F)(F)F)C(=O)NC1(C#N)CC1 (stereo not drawn) | inactive | inactive | – | –
CC(C)=CCCC1(C)/C=C/C(OC(=O)C=C(C)C)C(C)(O)/C=C/C(=O)/C(CO)=C\C1 (stereo not drawn) | inactive | inactive | – | –
Cc1ccc(N2CCN(CCC3NC(=O)c4ccccc43)CC2)cc1C (stereo not drawn) | inactive | inactive | – | –
FC(F)(F)c1ccc(/C=C/c2nc(COc3ccc(CCCCn4ccnn4)cc3)co2)cc1 | inactive | inactive | – | –
O=C(c1ccc(F)cc1)N1CCCC(c2nc(-c3ccc(F)cc3)no2)C1 (stereo not drawn) | inactive | inactive | – | –

SMILES | Potency [1] | Potency [2] | activity change, negative = inhibition [1] | activity change, negative = inhibition [2]
COC(CCc1ccc(O)cc1)CC(=O)CCc1ccc(O)cc1 (stereo not drawn) | inactive | inactive | – | –
CC(C)Oc1ccc(-c2cnc3c(-c4ccnc5ccccc45)cnn3c2)cc1 | inactive | inactive | – | –
Cn1cc(-c2ccc(S(=O)(=O)n3ccc(/C=C/C(=O)Nc4ccccc4N)c3)cc2)cn1 | inactive | inactive | – | –
O=C(CNC(=O)c1cccc(C(F)(F)F)c1)N[C@@H]1CCN(Cc2ccc(Cl)cc2)C1 | inactive | inactive | – | –
CC1(C)OC[C@H](NC(=O)Nc2ccc(Br)cc2Br)[C@H](c2ccccc2)O1 | inactive | inactive | – | –
C=CC(=O)Nc1ccc(CN2C(=O)N(c3cc(OC)cc(OC)c3)Cc3cnc(Nc4ccc(N5CCN(C)CC5)cc4)nc32)cc1 | inactive | inactive | – | –
O=C(NNc1nc2cc(F)ccc2n2cccc12)c1cnccn1 | inactive | inactive | – | –
CN1CCN(S(=O)(=O)c2ccc(-c3cnc(N)c(C(=O)Nc4cccnc4)n3)cc2)CC1 | inactive | inactive | – | –
CC1(C)CC[C@]2(C(=O)O)CC[C@]3(C)C(=CCC4[C@@]5(C)C[C@@H](O)[C@H](O)C(CO)(CO)C5CC[C@]43C)C2[C@@H]1O (stereo partly drawn) | inactive | inactive | – | –
O=C(Nc1ccnc(NC(=O)C2CC2)c1)c1c(Cl)cccc1Cl | inactive | inactive | – | –
O=C(NC[C@H](O)CN1CCc2ccccc2C1)c1ccnc(NC2CCC2)c1 | inactive | inactive | – | –
COC(=O)c1ccc(N2CCN(C)CC2)c(NC(=O)c2cccc(OC)c2)c1 | inactive | inactive | – | –
O=C(NCCN1CCN(c2cccc3ccc(O)cc23)CC1)c1ccc(F)cc1 | inactive | inactive | – | –
CC(=O)c1c(C)cc2cccc(O)c2c1O[C@@H]1O[C@H](CO)[C@@H](O)[C@H](O)[C@H]1O | inactive | inactive | – | –
C/C=C(\C)C(=O)OC1C(C)C2(O)C(C=C(CO)CC3(O)C(=O)C(C)=CC32)C2C(C)(C)C12OC(=O)C(C)C (stereo not drawn) | inactive | inactive | – | –
COc1ccc(C[C@H]2COC(=O)[C@@H]2Cc2ccc(O[C@@H]3O[C@H](CO)[C@@H](O)[C@H](O)[C@H]3O)c(OC)c2)cc1OC | inactive | inactive | – | –
CC1(C)CC[C@]2(C(=O)O)[C@H](O)C[C@]3(C)C(=CCC4[C@@]5(C)CC[C@H](O[C@@H]6O[C@H](CO[C@@H]7OC[C@H](O)[C@H](O)[C@H]7O[C@@H]7OC[C@H](O)[C@H](O)[C@H]7O)[C@@H](O)[C@H](O)[C@H]6O)C(C)(C)C5CC[C@]43C)[C@@H]2C1 (stereo partly drawn) | inactive | inactive | – | –
Cc1cc(C)nc(SCC(=O)Nc2ncc(Cc3cccc4ccccc34)s2)n1 | inactive | inactive | – | –
COc1cc2ncnc(Nc3ccc(O)c(Br)c3)c2cc1OC | inactive | inactive | – | –
CCN(CC)CCCCCCNc1cc(OC)cc2c(C)ccnc12 | inactive | inactive | – | –
O=C(Nc1cccc([N+](=O)[O-])c1)c1cccc(S(=O)(=O)N2CCCCCC2)c1 | inactive | inactive | – | –
COc1ccc(C#Cc2ccc(C(=O)N3CCC[C@@H](CO)C3)cc2)cc1 | inactive | inactive | – | –
Fc1ccc(-c2cncc(CN3CCN(c4cccc5c4OCCO5)CC3)c2)cc1 | inactive | inactive | – | –
CC(C)S(=O)(=O)NC[C@@H]1CC(c2ccc(N3CCCC3)c(F)c2)=NO1 | inactive | inactive | – | –
CNc1cc2[nH]c(=O)n(-c3ccc(NC(=O)NS(=O)(=O)c4ccc(Cl)s4)cc3)c(=O)c2cc1F | inactive | inactive | – | –

SMILES | Potency [1] | Potency [2] | activity change, negative = inhibition [1] | activity change, negative = inhibition [2]
Cc1nc(Nc2cnn(C3CCNCC3)c2)nc2c1N(C)C(=O)c1cc3ccccc3cc1N2C | inactive | inactive | – | –
Nc1ncnc2c1c(-c1ccc(Oc3ccccc3)cc1)nn2[C@@H]1CCCNC1 | inactive | inactive | – | –
CN(C)C(=O)Nc1cccc(-c2ccc(N(C)C)cc2)c1 | inactive | inactive | – | –
CC(C)(O)c1ccc2c(c1)ncn2-c1cccc(-c2ccccc2C#N)c1 | inactive | inactive | – | –
CC1=CC2/C=C(\C)CCC(O)C/C=C/C(=O)OC23C(=O)NC(CC(C)C)C3C1C (stereo not drawn) | inactive | inactive | – | –
CC(C)c1cc(-c2ccc(F)c3ccccc23)nc(N)n1 | inactive | inactive | – | –
CC(C)CCCCC(=O)N[C@@H](CO)C(=O)N[C@@H](CC(C)C)C(=O)[C@@]1(CO)CO1 | inactive | inactive | – | –
Cc1cc(N2CCN(C(=O)Oc3ccc(-c4ccccc4)cn3)CC2)c2ccccc2n1 | inactive | inactive | – | –
COc1ccc(C#Cc2ccc(C(=O)N3CCC[C@@H](O)C3)c(F)c2)cc1 | inactive | inactive | – | –
COc1cc(C(=O)NCC2(N(C)C)CCCC2)cc(OC)c1OCc1ccccc1 | inactive | inactive | – | –
O=C(Nc1nc2ccc([N+](=O)[O-])cc2s1)C1CCCCC1 | inactive | inactive | – | –
O=C(Nc1ccccc1C(=O)Nc1ccc(CCO)cc1)c1ccc([N+](=O)[O-])cc1 | inactive | inactive | – | –
O=C(Nc1ccccc1)N1CCC(Cc2cnc3ccccc3c2)CC1 | inactive | inactive | – | –
CCC(CC)C(=O)OC12C(OC(=O)C(C)C)C(C)C3(O)C(C=C(CO)CC4(O)C(=O)C(C)=CC43)C1C2(C)C (stereo not drawn) | inactive | inactive | – | –
CN1CCN(c2ccc(OC(F)(F)F)c(Nc3ncc4c(n3)-c3c(c(C(N)=O)nn3CCO)CC4)c2)CC1 | inactive | inactive | – | –
Cc1cc(C)c(-n2cc(C)c3c(Cl)nc(C)nc32)c(C)c1 | inactive | inactive | – | –
CCN1CCN(Cc2ccc(NC(=O)c3ccc(C)c(Oc4ccnc5[nH]ccc45)c3)cc2C(F)(F)F)CC1 | inactive | inactive | – | –
O=C(NCC(=O)N1CCCC1)Nc1ccc2cnccc2c1 | inactive | inactive | – | –
C=C1C(=O)O[C@@H]2[C@H]1CC[C@H](C)[C@]1(CCC(=O)O1)C2(C)O (stereo partly drawn) | inactive | inactive | – | –
COc1cc(C(C)C)c(Oc2cnc(N)nc2N)cc1I | inactive | inactive | – | –
Cc1c(C(=O)NCc2cccnc2)nn(-c2ccc(Cl)cc2Cl)c1-c1ccc(Cl)cc1 | inactive | inactive | – | –
C=C1C(=O)O[C@@H]2/C=C(\CO)CC/C=C(/C=O)C[C@@H](O)[C@@H]12 | inactive | inactive | – | –
CC(C)(C)NC(=O)[C@H]1CC[C@H]2[C@@H]3CC[C@H]4NC(=O)CC[C@]4(C)[C@H]3CC[C@]12C | inactive | inactive | – | –
C=C1/C(=C/C=C2\CCC[C@]3(C)[C@@H]([C@H](C)CC[C@@H](O)C(C)(C)O)CC[C@@H]23)C[C@@H](O)C[C@@H]1O | inactive | inactive | – | –
